Reference: PubChem BioAssay (Tox21)
Records with an inconclusive call do not appear. Entries that show only a call come without a potency. The source made the active and inactive calls. Unless noted, calls follow the shape of the dose curve; as a rule, active = well fitted curve in the direction sought with a large enough effect in the repeat runs; inconclusive = weak or mixed curves; inactive = no such curve, though single readings can be large; an effect the other way counts as inactive or inconclusive.

What was measured:
[1] = qHTS assay to identify small molecule antagonists of the thyroid receptor (TR) signaling pathway - cell viability counter screen (AID 743064); also: nearly all actives have a fitted effect of over 50% in size
Outline: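 Same-well viability check: GH3.TRE-Luc cells stimulated with 1 nM T3 alongside test compound for 23.5 h, followed by CellTiter-Fluor fluorescence.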

[2] = qHTS assay to identify small molecule antagonists of the thyroid receptor (TR) signaling pathway (AID 743065); also: nearly all actives have a fitted effect of over 55% in size; also: potency is read from the fitted curve at half-maximal effect
Outline: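 GH3.TRE-Luc rat pituitary cells carrying two TR response elements driving luciferase were plated for 4 h, given compound plus 1 nM T3 (final), and incubated 23.5 h at 37 C. ONE-Glo luminescence measured reporter inhibition; CellTiter-Fluor fluorescence tracked cytotoxicity.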

[3] = test system: thyroid hormone receptor (rat, GH3 cells); experiment: qHTS assay to identify small molecule agonists of the thyroid receptor (TR) signaling pathway (AID 743066; calls by dose curve)
[4] = qHTS assay to identify small molecule antagonists of the estrogen receptor alpha (ER-alpha) signaling pathway - cell viability counter screen (AID 743074; calls by dose curve;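 also: HEK293 cells carrying ER-alpha-UAS-bla reporter stimulated with 17beta-estradiol; nearly all actives have a fitted effect of over 45% in size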; also: potency is read from the fitted curve at half-maximal effect)
[5] = target: Estrogen receptor (Homo sapiens) (UniProt P03372); experiment: qHTS assay to identify small molecule agonists of the estrogen receptor alpha (ER-alpha) signaling pathway (AID 743075; calls by dose curve;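 also: HEK293 GripTite cells with ER-alpha and UAS-driven beta-lactamase reporter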)
Chain of Estrogen receptor (Homo sapiens) (P03372 whole entry, looked up): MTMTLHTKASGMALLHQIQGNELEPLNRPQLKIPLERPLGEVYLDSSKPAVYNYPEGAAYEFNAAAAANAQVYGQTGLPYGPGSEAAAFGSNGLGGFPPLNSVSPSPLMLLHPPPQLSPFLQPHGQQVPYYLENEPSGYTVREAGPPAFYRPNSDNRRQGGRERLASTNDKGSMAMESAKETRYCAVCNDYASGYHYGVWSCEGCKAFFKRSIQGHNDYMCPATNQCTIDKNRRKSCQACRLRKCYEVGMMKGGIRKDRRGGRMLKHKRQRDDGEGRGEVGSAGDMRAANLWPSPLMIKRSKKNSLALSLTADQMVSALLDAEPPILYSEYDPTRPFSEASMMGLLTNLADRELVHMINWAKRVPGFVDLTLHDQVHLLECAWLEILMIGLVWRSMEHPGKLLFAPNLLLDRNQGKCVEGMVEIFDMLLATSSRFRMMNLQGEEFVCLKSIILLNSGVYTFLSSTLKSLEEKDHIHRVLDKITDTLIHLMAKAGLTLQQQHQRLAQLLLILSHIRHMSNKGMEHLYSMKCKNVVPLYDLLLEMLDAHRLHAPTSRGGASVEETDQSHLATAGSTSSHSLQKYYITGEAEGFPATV

Aromatase (Homo sapiens) = Aromatase (Homo sapiens) (UniProt P11511); experiment: qHTS assay to identify aromatase inhibitors (AID 743083); also: nearly all actives have a fitted effect of over 55% in size; also: potency is read from the fitted curve at half-maximal effect
Chain of Aromatase (Homo sapiens) (P11511 whole entry, looked up): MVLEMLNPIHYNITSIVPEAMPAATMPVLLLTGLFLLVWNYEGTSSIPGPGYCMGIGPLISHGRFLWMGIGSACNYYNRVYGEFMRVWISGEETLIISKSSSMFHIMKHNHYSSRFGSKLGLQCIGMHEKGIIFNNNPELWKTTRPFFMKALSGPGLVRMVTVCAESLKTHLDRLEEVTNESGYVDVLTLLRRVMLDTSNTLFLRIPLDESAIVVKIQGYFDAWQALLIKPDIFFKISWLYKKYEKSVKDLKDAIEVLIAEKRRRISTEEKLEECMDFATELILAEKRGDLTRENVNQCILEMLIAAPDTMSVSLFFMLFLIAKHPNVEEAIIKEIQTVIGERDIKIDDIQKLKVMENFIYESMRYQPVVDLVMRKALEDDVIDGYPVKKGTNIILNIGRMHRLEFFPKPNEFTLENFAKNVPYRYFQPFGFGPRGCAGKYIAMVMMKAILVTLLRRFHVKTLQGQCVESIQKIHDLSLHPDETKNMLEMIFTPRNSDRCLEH

[6] = target: Estrogen receptor (Homo sapiens) (UniProt P03372); experiment: qHTS assay to identify small molecule agonists of the estrogen receptor alpha (ER-alpha) signaling pathway using the BG1 cell line (AID 743079); conditions: BG1Luc4E2 cells, ERE-luciferase agonist, 22 h; activation: at 70.3 µM (top of the series); also: nearly all actives have a fitted effect of over 20% in size; also: potency is read from the fitted curve at half-maximal effect
[7] = qHTS assay to identify small molecule antagonists of the estrogen receptor alpha (ER-alpha) signaling pathway using the BG1 cell line (AID 743080; calls by dose curve;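 also: BG1 cells stimulated with 17beta-estradiol alongside compound; nearly all actives have a fitted effect of over 25% in size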)
Outline: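 Readout is ONE-Glo luminescence, taken 30 min at room temperature after reagent addition, preceded by a CellTiter-Fluor viability read; BG1-Luc-4E2 cells had received compound and 17beta-estradiol for 21.5 h at 37 C.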

[8] = qHTS assay to identify small molecule antagonists of the estrogen receptor alpha (ER-alpha) signaling pathway using the BG1 cell line - cell viability counter screen (AID 743081);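 also: compound given together with 17beta-estradiol as the ER stimulus; nearly all actives have a fitted effect of over 45% in size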

Compound	Potency [1]	Potency [2]	Potency [3]	Potency [4]	Potency [5]	Potency (Aromatase (Homo sapiens))	Potency [6]	Potency [7]	Potency [8]
C=C1CC2C3CCC4=CC(=O)C=C[C@]4(C)[C@@]3(F)[C@@H](O)C[C@]2(C)[C@@]1(O)C(=O)COC(C)=O (stereo partly specified)	inactive	inactive	inactive	inactive	inactive	inactive	–	–	–
Cc1ccccc1CNc1ncnc2c1ncn2[C@@H]1O[C@H](CO)[C@@H](O)[C@H]1O	inactive	inactive	inactive	inactive	–	–	inactive	inactive	inactive
CCC(=O)OCC(=O)[C@@]1(OC(=O)CC)[C@H](C)C[C@H]2[C@H]3[C@H]([C@@H](O)C[C@@]21C)[C@@]1(C)C=CC(=O)C=C1C[C@H]3Cl	inactive	inactive	inactive	inactive	inactive	inactive	–	–	inactive
CS(=O)(=O)NC(=O)CCC/C=C\C[C@H]1C(=O)C[C@@H](O)[C@@H]1/C=C/[C@H](O)COc1ccccc1	inactive	inactive	inactive	inactive	inactive	inactive	inactive	–	–
C[C@]12CC[C@@H]3c4ccc(OS(=O)(=O)O)cc4CC[C@H]3[C@@H]1CCC2=O	inactive	inactive	inactive	inactive	–	–	–	–	inactive
COc1ccc(CNCC(O)COc2ccc3[nH]c(=O)ccc3c2)cc1OC (stereo unspecified)	inactive	inactive	inactive	inactive	–	inactive	–	–	inactive
O=C1N=C2SCCN2C(=O)C1Cc1ccc(Cl)cc1 (stereo unspecified)	inactive	inactive	inactive	inactive	–	–	–	–	inactive
O=C(/C=C/c1cccc(F)c1)NC1CC1	inactive	inactive	inactive	inactive	–	inactive	–	–	inactive
CCCCC[C@H](O)/C=C/[C@@H]1[C@H]2C/C(=C/CCCC(=O)O)O[C@H]2C[C@H]1O	inactive	inactive	inactive	inactive	–	inactive	inactive	–	–
CC(=O)N=c1sc(S(N)(=O)=O)nn1C	inactive	inactive	inactive	inactive	inactive	inactive	inactive	inactive	inactive
CC1CCC(NC(=O)N(CCCl)N=O)CC1 (stereo unspecified)	inactive	inactive	inactive	inactive	inactive	inactive	26.6 µM (active)	–	inactive
CN=C(NC)NCc1ccccc1	inactive	inactive	inactive	inactive	inactive	inactive	–	inactive	inactive
CCN(CC)CCOC(=O)c1ccc(N)cc1Cl	inactive	inactive	inactive	inactive	inactive	inactive	inactive	inactive	–
CC1(C)S[C@@H]2[C@H](NC(=O)C3(N)CCCCC3)C(=O)N2[C@H]1C(=O)O	inactive	inactive	inactive	inactive	–	inactive	–	–	inactive
OC1OC[C@@H](O)[C@H](O)[C@@H]1O (stereo partly specified)	inactive	inactive	inactive	inactive	–	inactive	–	–	inactive
CO[C@@]1(NC(=O)C2SC(=C(C(N)=O)C(=O)O)S2)C(=O)N2C(C(=O)O)=C(CSc3nnnn3C)CS[C@@H]21 (stereo partly specified)	inactive	inactive	inactive	inactive	–	inactive	–	–	inactive
CN(CCO)CC(O)Cn1cnc2c1c(=O)n(C)c(=O)n2C (stereo unspecified) (tested in a mixture with another compound)	inactive	inactive	inactive	inactive	–	inactive	–	–	inactive
NNc1nnc(Cc2ccncc2)c2ccccc12	inactive	4.73 µM (active)	inactive	inactive	–	13.3 µM (active)	–	–	–
CCC(C)C(C(=O)OCC[N+](C)(CC)CC)c1ccccc1 (stereo unspecified)	inactive	inactive	inactive	inactive	–	inactive	–	–	inactive
CCCCCCCCCCCCCCCCCCCCCCO	inactive	inactive	inactive	inactive	–	inactive	–	–	inactive
CC(=O)Nc1ccc(OC(=O)c2ccccc2O)cc1	inactive	inactive	inactive	inactive	–	inactive	–	–	inactive
C[C@H]1C[C@@H]2[C@H]([C@@H](O)C[C@@]3(C)[C@H]2CC[C@]3(O)C(=O)COC(=O)CCC(=O)O)[C@@]2(C)C=CC(=O)C=C12	inactive	inactive	inactive	10.7 µM (active)	–	inactive	–	–	inactive
